SARS PLP yeast – SARS-CoV PLP inhibition in yeast; S. cerevisiae expressing SARS-CoV PLpro, growth rescue; Potency, µM (highest dose often 32.9 µM), hits mostly activators; 330,000 compounds, 0.19% hits; AID 485353; calls by dose curve; note: nearly all actives have a fitted effect of over 55% in size
Pf growth 96h – P. falciparum growth inhibition at 96 hour, primary screen for plastid delayed-death inhibitors; P. falciparum luciferase reporter growth, 96 h; Potency, µM (series often up to 28.7 µM), usual class: inhibitors; 320,000 compounds, 6.9% hits
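Two-generation exposure (96 h) targets delayed-death phenotype. Reporter parasites carrying integrated firefly luciferase, in red cells at 2% hematocrit and 0.05% parasitemia final, kept at 37 C, 5% CO2; luminescence loss indicates inhibition.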
Sm TGR block – inhibitors of Schistosoma mansoni thioredoxin glutathione reductase | Q962Y6 | purified TGR, DTNB reduction, TNB absorbance 405 nm | Potency, µM (highest dose often 114 µM), usual class: inhibitors | 360,000 compounds, 3% hits | AID 485364; note: nearly all actives have a fitted effect of over 60% in size
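TGR 20 nM + NADPH 100 uM (dispensed conc.), cpd preinc 15 min RT; start with NADPH (500 uM addition) then DTNB (15 mM addition). Kinetic TNB absorbance, 405 nm filter. Four-parameter Hill fit across titration.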
Pf growth 48h – inhibits P. falciparum growth in the first generation, 48 h; P. falciparum luciferase growth in erythrocytes, 48 h; Potency, µM (series often up to 28.7 µM), hits mostly inhibitors; 310,000 compounds, 5.9% hits; AID 504832
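Luminescence readout; reporter = integrated firefly luciferase in P. falciparum. RBC culture at 2% hematocrit, 0.1% parasitemia final, 37 C/5% CO2; decreased signal taken as growth inhibition.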
Each line names hits and unclear results; the compound was inactive in the other large screens. An excerpt weighted towards active compounds, which were near 12% of everything screened. Unless noted, calls come from the whole dose curve; as a rule, active = well fitted curve in the direction sought with a large enough effect; inconclusive = small, poorly fitted or top-dose-only effect, or another doubt; inactive = no such curve, though single readings can be large; an effect the other way counts as inactive or inconclusive.

CCOC(=O)Cn1c(S(=O)(=O)Cc2cccc(F)c2)nc(-c2ccccc2)c1-c1ccccc1	Pf growth 96h 5.9µM, Pf growth 48h 8.3µM
COc1ccc(C(=O)CC(=O)C(=O)Nc2ccc(Cl)cc2)cc1	none (no result: Pf growth 48h)
Cc1nn(-c2ccccc2)c(Cl)c1/C=C1\C(=O)N(C)C(=S)N1C	Pf growth 96h 13µM, Pf growth 48h inconclusive
Cc1cc(NC(=O)c2ccc(Cl)cc2)ccc1NC(=O)c1ccccc1Cl	Pf growth 96h 3.7µM
COc1ccc(-c2c(-c3ccc(OCC(=O)NN)cc3O)n[nH]c2C(F)(F)F)cc1	Pf growth 96h 9.28µM, Pf growth 48h 9.28µM
COc1ccc(CNc2ncnc3c2nc2n3CCCC2)cc1	none (no result: SARS PLP yeast, Pf growth 96h, Pf growth 48h)
COc1ccccc1C(CCNCc1ccccc1)c1ccc(OC(C)C)cc1 (stereo unspecified)	Pf growth 96h inconclusive, Pf growth 48h inconclusive
O=C(O)CCCCCNS(=O)(=O)c1cccc2c1C(=O)c1ccccc1C2=O	Sm TGR block 50.1µM
O=C(CCN1C(=O)[C@@H]2Cc3ccccc3CN2C1=O)N[C@H](C(=O)O)c1ccccc1	none
COCCCn1c(-c2ccccc2Cl)n[nH]c1=S	Pf growth 96h 1.9µM
COC(=O)c1sc2nc(-c3ccccc3)nc(N3CCN(C)CC3)c2c1C	Pf growth 48h 3.7µM (no result: Pf growth 96h)
CCCCOc1ccc(S(=O)(=O)Nc2ccc(-c3ccc(N4CCCCC4)nn3)cc2)cc1	none (no result: SARS PLP yeast, Pf growth 96h, Pf growth 48h)
Cc1ccc(CN2CCN(CCCc3ccccc3)CC2CCO)cc1 (stereo unspecified)	Pf growth 48h inconclusive
Cn1c(=O)c2c(-c3ccc(Cl)cc3)n(Cc3ccccc3)cc2n(C)c1=O	none (no result: SARS PLP yeast, Pf growth 96h, Pf growth 48h)
CCOc1ccc(NC(=O)c2cn(-c3ccc(OCC)cc3)c(=O)c3cc(OC)c(OC)cc23)cc1	Pf growth 96h 3.29µM, Pf growth 48h inconclusive
Oc1c(C=NCc2ccccc2)sc2ccccc12	none
CSCC[C@H](NC(=O)C(C)Oc1ccc(Cl)cc1)c1nc2ccccc2[nH]1 (stereo partly specified)	Pf growth 96h 6.6µM, Pf growth 48h inconclusive
CC(C)(C)c1cc(NS(=O)(=O)c2cccs2)no1	none
CN(c1ccc(Cl)cc1)S(=O)(=O)c1nnc(NC(=O)C2CCCCC2)s1	none (no result: SARS PLP yeast, Pf growth 96h, Pf growth 48h)
Cc1ccc(S(=O)(=O)N2CCN(C(=O)COC(=O)CCCOc3ccccc3)CC2)c(C)c1	Pf growth 96h inconclusive, Pf growth 48h inconclusive
O=C(NC(=S)N1CCCc2ccccc21)c1ccco1	Sm TGR block 28.2µM
COc1cc(OC)cc(-n2c(=O)c3sccc3n(Cc3cc(=O)n4c(C)cccc4n3)c2=O)c1	none (no result: SARS PLP yeast, Pf growth 96h, Pf growth 48h)
CCN1CCN(C(=S)Nc2cccc(C(F)(F)F)c2)CC1	Pf growth 96h 9.28µM
CCC(C)[C@H](NC(=O)C1(c2ccccc2)CCN(C(=O)OC(C)(C)C)CC1)C(=O)N[C@@H](C(=O)O)c1ccccc1 (stereo partly specified)	Pf growth 96h 13µM, Pf growth 48h 13µM
CCOC(=O)c1oc2ccccc2c1NC(=O)c1ccc2c(c1)OCO2	Pf growth 96h 13.1µM
Cc1occc1-c1nnc(SCC(=O)c2ccc(F)cc2)n1Cc1ccco1	Sm TGR block 22µM (no result: Pf growth 96h)
O=C(CN1CC[n+]2c(-c3ccccc3)csc21)c1ccc(Br)cc1	Pf growth 96h inconclusive, Pf growth 48h 7.4µM
CCCCCn1nc(C(=O)N2CCc3ccccc32)c2ccccc2c1=O	Pf growth 96h inconclusive, Pf growth 48h 10µM
Oc1cc(NCCN2CCOCC2)cc2cccnc12	Pf growth 96h inconclusive, Sm TGR block inconclusive, Pf growth 48h 4.7µM
CCCCCCOC(=O)Cc1c(C)nc(-c2ccccc2)[nH]c1=O	Pf growth 96h inconclusive, Pf growth 48h 2.3µM
COc1cn(CC(=O)Nc2ccc(C)cc2C)c(CN2CCCCC2)cc1=O	none (no result: SARS PLP yeast, Pf growth 96h, Pf growth 48h)
CCOCCCNC(=S)Nc1ccc2nc3n(c(=O)c2c1)CCCCC3	Sm TGR block inconclusive
O=C(Nc1ccc(F)cc1Cl)C1=COCCO1	none
COc1ccc(C(=O)O/N=C(\N)Cc2ccc(Cl)cc2)cc1OC	Pf growth 96h 10.4µM, Pf growth 48h 7.38µM
O=S(=O)(c1ccc2c(c1)nc(COc1ccc(Cl)cc1)n2CC1CCCO1)N1CCOCC1 (stereo unspecified)	Pf growth 96h 12µM, Pf growth 48h inconclusive
COCCCNC(=O)c1c(NC(=O)c2nc(S(C)(=O)=O)ncc2Cl)sc2c1CCCC2	Sm TGR block 5.6µM (no result: SARS PLP yeast, Pf growth 96h, Pf growth 48h)
CCN(CC)S(=O)(=O)c1cccc(NC(=O)C(=O)c2c(-c3ccccc3)cc3ccccn23)c1	Pf growth 96h 7.4µM (no result: Pf growth 48h)
CC(=O)NCC1CCN(C(=O)C2CCC(=O)N(CCc3cccc(F)c3)C2)CC1 (stereo unspecified)	Pf growth 96h 13µM
O=C1C=C(Nc2cccc3cccnc23)c2ccccc2C1=O	Sm TGR block 32µM, Pf growth 48h 2.1µM
Cc1c(N=Cc2cc(Br)cc(Br)c2O)cccc1C(=O)O	Pf growth 96h inconclusive, Pf growth 48h 12µM
CC1CCC(NC(=O)CN2C(=O)C3CC=CCC3C2=O)CC1 (stereo unspecified)	none
Cc1cc(=O)[nH]c(N/N=C/c2c(C)oc3ccccc23)n1	Pf growth 96h inconclusive, Pf growth 48h inconclusive
COc1ccc(CCN2CC(C(=O)NCCc3cccc(F)c3)CCC2=O)cc1 (stereo unspecified)	none
COc1cccc(CNc2ccc3[nH]c(=O)[nH]c3c2)c1OCc1ccccc1F	Pf growth 96h inconclusive
N#C/C(=C\c1c(N2CCCCC2)nc2ccccn2c1=O)S(=O)(=O)c1ccccc1	Pf growth 96h 5.22µM
Cc1nnc(Nc2ccc(F)cc2)c2ccccc12	Pf growth 96h inconclusive
CCOc1ccc(/C=N/Nc2nc(C)cs2)c(O)c1	Pf growth 48h inconclusive
CC(C)NC(=O)N1[C@H](c2cccs2)[C@@H](C)C(=O)[C@@H](C)[C@@H]1c1cccs1	none (no result: SARS PLP yeast, Pf growth 96h, Pf growth 48h)
CC1(C)CC(C)(c2ccc(O)cc2O)N(c2ccc3ccccc3c2)C(=S)N1 (stereo unspecified)	Pf growth 96h inconclusive, Pf growth 48h inconclusive
CC(C)c1ccc(S(=O)(=O)/N=C2/C=C(Sc3ncn[nH]3)C(=O)c3ccccc32)cc1	Pf growth 96h inconclusive, Sm TGR block 0.282µM, Pf growth 48h 1.31µM
CC1(C)C(=O)N(CCN2CCC(C(=O)c3ccc(F)cc3)CC2)c2ccccc21	Pf growth 96h inconclusive, Pf growth 48h 14.7µM (no result: SARS PLP yeast)
CCc1ccc(CCC(=O)Nc2nccs2)o1	Sm TGR block 32µM (no result: Pf growth 96h)
COc1cc(/C=C/C(=O)Nc2ccc(C)cc2)cc(OC)c1OC	Pf growth 96h inconclusive
